Rows were chosen to be rich in hits. Some 0.9% of all compounds tested hit in one or more screens of this group.
FadD28 binding: inhibitors of Mycobacterium tuberculosis FadD28 bisubstrate binding | 0.22% of 360,000 active | FadD28 bisubstrate probe binding, fluorescence polarization | AID 588549 | inhibition, % at 12.5 µM; in the data active = inhibition above about 8.5%, passing the limit was not always enough; inconclusive = no clear call, values can overlap the other calls
Rv3671c protease: inhibitors of M. tuberculosis serine protease Rv3671c; P9WHR9; inhibition, % at 5.96 µM; 0.048% of 320,000 active; in the data active = inhibition above about 38%;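 also: extracellular domain of Rv3671c used as enzyme; 0% = enzyme with DMSO and 100% = no enzyme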
RecA splice inh: Mtb RecA intein splicing inhibition. P9WHJ3. AID 2221. inhibition, % (concentration not given with the values). cell-free RecA intein splicing, fluorescence. 0.75% of 290,000 active; in the data active = inhibition above about 30%; inconclusive = no clear call, values can overlap the other calls;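 also: 0% = vehicle wells and 100% = reference inhibitor control wells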
Mtb UGM inh: blocks M. tuberculosis UGM enzyme. P9WIQ1. inhibition, % at 10 µM. 0.06% of 320,000 active. purified UGM, fluorescence polarization probe displacement; in the data active = inhibition above about 10%, passing the limit was not always enough; inconclusive = no clear call, values can overlap the other calls
Target sequence (P9WIQ1 whole entry, looked up): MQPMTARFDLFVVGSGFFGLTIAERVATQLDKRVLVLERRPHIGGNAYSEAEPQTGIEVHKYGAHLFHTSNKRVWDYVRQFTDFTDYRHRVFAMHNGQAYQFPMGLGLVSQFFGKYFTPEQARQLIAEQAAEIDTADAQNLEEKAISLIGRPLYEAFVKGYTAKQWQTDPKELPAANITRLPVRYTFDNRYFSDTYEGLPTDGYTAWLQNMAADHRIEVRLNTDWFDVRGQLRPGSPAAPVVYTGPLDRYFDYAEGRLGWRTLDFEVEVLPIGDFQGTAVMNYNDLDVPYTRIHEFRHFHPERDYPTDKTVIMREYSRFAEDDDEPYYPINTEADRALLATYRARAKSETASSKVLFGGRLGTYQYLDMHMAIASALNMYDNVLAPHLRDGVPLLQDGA
BioA inh: BioA (M. tuberculosis) enzyme inhibition. purified M. tuberculosis BioA enzyme, plate reader. inhibition, % at 9.99 µM. 0.096% of 360,000 active. AID 602481; in the data active = inhibition above about 40%; inconclusive = no clear call, values can overlap the other calls
TcdB GH inh: blocks C. difficile toxin B glycohydrolase activity. TcdB glycohydrolase enzymatic assay, plate reader. inhibition, % at 9.99 µM. 0.24% of 350,000 active; in the data active = inhibition above about 10%
Active calls of the source: *; ? = inconclusive; . = no result given; ! = not active in a repeat.

SMILES	FadD28 binding	Rv3671c protease	RecA splice inh	Mtb UGM inh	BioA inh	TcdB GH inh
CC(CCC(=O)NN)C1CCC2C3CCC4CC(O)CCC4(C)C3CCC12C (stereo not given)	-5	.	.	.	.	1
Cc1cc(C)cc(Cn2ncc(Cl)c(Cl)c2=O)c1	.	6	56*	-1	.	.
Nc1nnc(CC(=O)N/N=C/c2cc([N+](=O)[O-])cc(Br)c2O)s1	37*	7	9	-1	.	1
Cn1cc(C(CO)Cc2ccccc2)c2ccccc21 (stereo not given)	1	-5	.	4	0	20*
O=C(c1ccccc1F)N1CCN(c2ccc([N+](=O)[O-])c3cccnc23)CC1	-1	4	3	0	.	12*
Nc1ccc2c(c1)-c1ccccc1S(=O)(=O)N2	25*	-2	-18	1	.	.
CO[C@H]1CN(C)C(=O)c2ccc(NC(=O)C3CCC3)cc2OC[C@H](C)N(C(=O)CN(C)C)C[C@H]1C	.	.	.	.	-5	.
Cc1ccccc1S(=O)(=O)N1C[C@@H](O)COC[C@@H]2O[C@@H](CC(=O)N3CCN(C)CC3)CC[C@H]21	.	.	.	.	-1	0
CN=c1scc(-c2ccccc2F)n1/N=C/c1ccc[nH]1	0	-13	2	1	.	-3
O=C1c2cccc3c([N+](=O)[O-])ccc(c23)C(=O)N1c1ccccn1	-14	-2	-33	3	-2	.
N#CC1=C(N)N(c2ccccc2)C(c2ccco2)C1(C#N)C#N (stereo not given)	15*	6	8	1	2	.
CN(C)C1C(=O)C(C(N)=O)=C(O)C2(O)C(=O)C3=C(O)c4c(O)cccc4C(C)(O)C3CC12 (stereo not given)	0	-1	-10	4	-5	.
O=C(NNC(=O)c1cccc2ccccc12)c1cccc(F)c1	-3	.	.	.	0	11*
C[C@H]1CN([C@@H](C)CO)C(=O)Cc2cc(NC(=O)c3ccncc3)ccc2O[C@H]1CN(C)C(=O)Nc1ccccc1	.	.	.	.	-5	0
CC1=NN(c2ccccc2)C(=O)/C1=C/c1c(C)[nH]n(-c2ccc(C)cc2)c1=O	.	8	0	-3	.	.
S=C(c1cn(Cc2ccccc2)c2ccccc12)N1CCOCC1	-2	-4	4	2	.	17*
COc1ccc(NC(=O)N[C@H]2CC[C@@H](CCNC(=O)CCN3CCCCC3)O[C@H]2CO)cc1	.	.	.	.	-3	-1
Cc1cccc(NC(=O)CN2C(=O)N/C(=C\c3ccc(-c4cccc(C(=O)O)c4)o3)C2=O)c1	43*	-3	-37	3	.	-1
CN(C)CCCNC(=O)C[C@H]1CC[C@@H]2[C@@H](COc3ccc(NC(=O)c4ccc5c(c4)OCO5)cc3C(=O)N2C)O1	.	.	.	.	3	11*
CCOC(=O)CC1=NN(c2ccccc2)C(=O)C1	-2	-19	66*	-2	.	2
O=C(O)CCNc1cc(N2CCN(C(=O)c3ccco3)CC2)c2noc3c2c1C(=O)c1ccccc1-3	22*	-28	21	2	-108	1
O=C(C[C@@H]1CC[C@@H]2[C@H](COC[C@H](O)CN2S(=O)(=O)c2ccc(F)cc2)O1)N1CCc2ccccc2C1	.	.	.	.	1	-1
Cc1ccc(NC(=O)CN2C(=O)N/C(=C/c3cc(C)n(-c4cccc(C(=O)O)c4)c3C)C2=O)cc1	49*	.	.	.	.	1
CCC(=O)N(C)C[C@H]1Oc2ncc(C#CC(C)(C)O)cc2C(=O)N([C@H](C)CO)C[C@H]1C	.	.	.	.	-1	0
Cc1cc(C)c(Nc2n[nH]c(=S)s2)cc1C	-3	.	.	.	-2	1
SMILES	FadD28 binding	Rv3671c protease	RecA splice inh	Mtb UGM inh	BioA inh	TcdB GH inh
Cc1cc(-n2c(C)cc(C(=O)COc3ccc4ccc(=O)oc4c3)c2C)no1	1	-7	-1	-1	.	.
C[C@H]1C=C(C(=O)NCc2nc3ccccc3[nH]2)O[C@@H](OCc2ccc(CO)cc2)C1	0	-11	-1	-3	3	11*!
CN(C)C(=O)c1cccc(-c2ccccc2[C@@H]2[C@@H](C#N)N(C(=O)C3CCCC3)[C@@H]2CO)c1	.	.	.	.	.	-1
COc1cc(O)ccc1C(=O)CCc1ccc(O)cc1	-1	-1	2	-4	0	17*
COc1ccc(C(C[N+](=O)[O-])c2c(C)cc3ccccn23)cc1 (stereo not given)	1	-7	22	2	-1	0
CC(=O)N1CC2(C1)[C@H](c1ccccc1)[C@@H](CO)N2CC1CCOCC1	.	.	.	.	.	0
CC1CCCN(C(=S)Nc2ccc(F)cc2)C1 (stereo not given)	-4	-11	1	-1	.	12*
Cc1ccc(C)c(C(=O)CN2C(=O)NC3(CCCCCCC3)C2=O)c1	-1	-4	4	0	0	0
Cc1ccc(S(=O)(=O)NCC[C@H]2CC[C@H](NC(=O)Nc3ccccc3F)[C@@H](CO)O2)cc1	.	.	.	.	1	1
COc1ccc(-n2c3nc4ccccc4nc3c3c(=N)oc(C)nc32)cc1	-2	-14	72*	5	-1	.
Cc1ccc(NC(=O)c2cc(NC(=O)/C=C\C(=O)O)ccc2N2CCCCC2)cc1	-1	0	48*	-1	3	-2
O=C(N/N=C/c1cccc(OC(=O)c2ccccc2Cl)c1)c1cccnc1	-22	-13	4	2	50*	0
CO[C@H](CN(C)C(=O)c1cnccn1)[C@H](C)CN([C@@H](C)CO)S(=O)(=O)c1ccc(Cl)cc1	.	.	.	.	1	0
COc1ccc(-c2c[n+]3c4n2CCCCC4=C(c2ccc(Br)cc2)C3)cc1	-2	3	24	2	0	.
O=c1[nH]c(CSc2nnc(Cc3ccccc3)o2)nc2ccccc12	-1	9	0	-1	-1	19*
CCOc1cccc(C(c2c(C)n(C)n(-c3ccccc3)c2=O)c2c(C)n(C)n(-c3ccccc3)c2=O)c1OC	-3	-8	-1	0	1	1
CC(C)CCSc1cc(NCCO)c([N+](=O)[O-])c2nonc12	-3	6	9	-2	0	1
O=C(Cn1nnc(-c2ccc3c(c2)OCO3)n1)Nc1ccccc1C(=O)O	11*	6	-1	4	0	0
Fc1ccc(-c2nc3ccc(Br)cn3c2Cc2ccccc2)cc1	-2	.	.	.	-1	13*
CNCC(O)CN(c1ccccc1)c1ccccc1 (stereo not given)	-5	1	40*	-1	.	0
O=C(O)C(c1ccccc1)N1C(=O)/C(=C\c2ccc(-c3ccc(Br)cc3)o2)SC1=S (stereo not given)	27*	.	20	.	18	2
CCOC(=O)C1CCN(S(=O)(=O)c2c(Cl)ccc3nonc23)CC1	-3	-5	41*	-1	3	-2
CCc1[nH]nc2c1C1(CCOC1C)C(C#N)=C(N)O2 (stereo not given)	0	-3	2	1	-2	.
CC(C(=O)O)N1C(=O)/C(=C/C=C/c2ccco2)SC1=S (stereo not given)	36*	3	7	-1	-2	.
CN1C(=O)c2cc(NC(=O)c3cccc(F)c3)ccc2OC[C@@H]2O[C@@H](CC(=O)NCC3CCCCC3)CC[C@@H]21	.	.	.	.	-1	10*
CC(C)CNC(=O)C(=O)NCC1CCCN1S(=O)(=O)c1cccs1 (stereo not given)	-3	-2	-1	-2	-1	13*

Source: PubChem
